Screening results from PubChem.
D1 antagonist – blocks dopamine activation of the human D1 receptor. P21728. HEK293 TREx D1 cells, calcium flux, dopamine EC80; stronger effect = lower value. activity change, negative = inhibition, % at 10 µM. 3.2% of 360,000 active; in the data active = activity change below about -30%; also: % is scaled to controls: 0 for no effect and ±100 for the full control effect
Target sequence (P21728 whole entry, looked up): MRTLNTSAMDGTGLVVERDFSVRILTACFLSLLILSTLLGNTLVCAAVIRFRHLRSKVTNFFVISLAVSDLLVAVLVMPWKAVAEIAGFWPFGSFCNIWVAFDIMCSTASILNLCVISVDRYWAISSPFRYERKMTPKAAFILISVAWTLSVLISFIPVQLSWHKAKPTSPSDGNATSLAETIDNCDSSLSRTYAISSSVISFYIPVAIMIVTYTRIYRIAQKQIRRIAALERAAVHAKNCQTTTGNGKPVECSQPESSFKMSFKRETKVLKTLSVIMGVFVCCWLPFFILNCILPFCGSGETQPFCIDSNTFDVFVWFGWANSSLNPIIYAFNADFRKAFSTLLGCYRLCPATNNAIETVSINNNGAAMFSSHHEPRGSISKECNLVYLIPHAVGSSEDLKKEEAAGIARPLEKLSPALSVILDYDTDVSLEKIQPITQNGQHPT
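Tetracycline-induced HEK293 T-REx cells with force-coupled D1 receptor were loaded with a no-wash calcium dye. Compound was added after a 10 s baseline and read kinetically for 180 s; EC80 dopamine was then added and calcium flux followed another 180 s.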
D1 PAM – potentiators of human D1 dopamine receptor. AID 504651. potentiation, % at 10 µM. 0.036% of 360,000 active. P21728. HEK293 TREx D1 cells, calcium flux, dopamine EC20 potentiation; in the data active = potentiation above about 30%; also: 0% is about no effect
D1 agonist – agonists of human D1 dopamine receptor; P21728; HEK293 T-REx D1 cells, calcium flux, agonist mode; activation, % at 2 µM; 1% of 360,000 active; AID 504660; in the data active = activation above about 30%; also: 0% is about no effect
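Tetracycline-induced HEK293 TREx D1 cells, force-coupled to calcium signalling, were dye-loaded with a no-wash calcium kit. Compound was pin-added after a 10 s baseline. Fluorescence was read kinetically at 1 cycle/s for 180 s, with calcium rises flagged as agonism.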
DRD3 agonist – activates the human D3 dopamine receptor | P35462 | max activation, % | D3R DiscoveRx beta-arrestin cells, luminescence, 90 min | 0.58% of 410,000 active; in the data active = max activation above about 30%; also: 0% is about no effect
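Cells at 1500/well, incubated overnight, then treated with pinned compounds (dopamine as control) for 90 min at 37 degrees C. DiscoveRx reagent added for 30 - 60 minutes at room temperature; luminescence read.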
DRD3 antagonist – D3 dopamine receptor (human) antagonism. P35462. max response, negative = inhibition, %. 2.5% of 360,000 active. D3R cells, DiscoveRx beta-arrestin luminescence, antagonist mode; stronger effect = lower value; in the data active = max response below about -50%; also: % is scaled to controls: 0 for no effect and ±100 for the full control effect
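Cells expressing the human receptor were seeded at 1500 cells/well, incubated overnight at 37 degrees C in 5% CO2, then exposed to library compounds with dopamine controls for 90 minutes at 37 degrees C before luminescent detection.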
An asterisk follows results filed as active; ? = inconclusive; · = not tested or not shown; ! = not active in a repeat. Sampled rows, rich in hits. Any-hit rate of the full collection: about 6.1%.

SMILES | D1 antagonist | D1 PAM | D1 agonist | DRD3 agonist | DRD3 antagonist
CN(C)CC/C=C1/c2ccccc2Sc2c(O)cc(Cl)cc21 | -94* | -4 | 44* | -20 | ?
CCN(CC)CCC(=O)N1C/C(=C/c2ccccc2)C(=O)/C(=C\c2ccccc2)C1 | · | · | · | -14 | -1
Cc1cc(NC(=O)c2cc(-c3ccc(Cl)cc3)on2)n(-c2ccccc2)n1 | 6 | 2 | 2 | -12 | ·
Cc1ccc(C(=O)c2c[nH]c(C(=O)NCc3cccnc3)c2)cc1 | -49* | -10 | 3 | 0 | -14
CCOC(=O)C1CCC(CN(Cc2cccc(Br)c2)S(=O)(=O)c2ccc(Cl)cc2)CC1 (centres undefined) | -19 | -3 | 11 | -11 | ·
COc1ccc(NC(=S)Nc2cc(-c3ccccc3)[nH]n2)cc1Cl | -79* | -3 | 2 | -28 | -17
CCCCCn1c(=S)[nH]c2cc(C(=O)N3CCN(C(=O)OCC)CC3)ccc2c1=O | -4 | · | 1 | 3 | -90*
C#CCOCCOCCOCCNc1nc(N2CCN(C(=O)[C@H](Cc3cc4ccccc4[nH]3)n3cc([C@@H](N)C(C)CC)nn3)CC2)nc(N2CCN(C(=O)[C@H](CCCCN)n3cc([C@@H](N)CO)nn3)CC2)n1 (some centres undefined) | -35* | -4 | 0 | · | ·
O=C(Cc1ccc(S(=O)(=O)N2CCCC2)s1)N1CCN(c2ccccc2)CC1 | -7 | -1 | 2 | 3 | -8
CCC(C)(C)n1nnnc1C(c1cc2cc3c(cc2[nH]c1=O)OCO3)N1CCCCC1 (centres undefined) | -3 | 3 | 2 | 2 | 15
Cc1cccc(NC(=O)c2cc(-c3ccc4c(c3)OCCO4)on2)c1 | -66* | -1 | 35* | -18 | ·
Cc1cc(C(=O)COC(=O)c2ccc[nH]c2=O)c(C)n1C1CC1 | 15 | 1 | 4 | 33* | 8
NC(=O)c1ccccc1NS(=O)(=O)c1ccc2c(c1)OCCO2 | -36* | -3 | 0 | 0 | -28
Cc1cc(C)c2sc(N(CCCN(C)C)C(=O)CN3C(=O)c4ccccc4C3=O)nc2c1 | -6 | -6 | 42* | -15 | 1
COc1ccc(C2CCCN2C(=S)Nc2cccc(Cl)c2)cc1OC (centres undefined) | -2 | 1 | 2 | 13 | -9
O=C(Cc1ccccc1F)Nc1cccc2cccnc12 | 5 | -1 | -1 | 3 | 0
Cc1nn(C)c(C)c1S(=O)(=O)N(CC(=O)Nc1nccs1)c1ccc(C(C)C)cc1 | 1 | -2 | 1 | 2 | 7
CC(C(O)c1ccccc1)N(C)CCOC(c1ccccc1)c1ccccc1 (centres undefined) | · | · | · | -21 | ·
O=C1NC[C@H](CCCCN2C[C@H](Cc3ccccc3)N(CCc3ccc(O)cc3)C(=O)C2=O)N(CCc2ccccc2)C1=O | · | · | · | 3 | 13
CCCCNc1c(-c2cc3ccccc3o2)nc2nc(C)cc(C)n12 | · | · | · | 7 | 40
O=C(c1ccc(F)cc1)C1CCN(CCn2c(=S)[nH]c3ccccc3c2=O)CC1 | -79* | -2 | 0 | -23 | ·
CCCCNc1c(-c2ccc(OC)c(Sc3ccc(OC)cc3)c2)nc2cnccn12 | · | · | · | 62* | 94
O=C(NCC1(N2CCOCC2)CCCCC1)c1cccc(S(=O)(=O)N2CCc3ccccc3C2)c1 | 9 | 2 | 4 | -2 | 4
NC(=S)Cc1ccc(Cl)cc1Cl | 2 | -7 | 3 | -7 | -7
Cc1cc(C)c(C)c(S(=O)(=O)N(C)C2CCN(C)CC2)c1C | -1 | -5 | 15 | -19 | -77*
SMILES | D1 antagonist | D1 PAM | D1 agonist | DRD3 agonist | DRD3 antagonist
COc1ccc(Cn2ccnc2SCC(=O)NC2CCCC2)cc1 | -67*! | 4 | 6 | -3 | 3
CCn1c(NCc2cccc(OC)c2OC)nc2ccccc21 | 8 | -4 | 2 | -7 | -27
O=[N+]([O-])c1ccc(-c2cn3nc(-c4ccccc4)c(-c4ccccc4)nc3n2)cc1 | -19 | 1 | 10 | 14 | 13
COc1cccc(CN2CCN(c3ncccn3)CC2)c1OC | 9 | -3 | 0 | 11 | -1
Cc1ccc(NC(=O)CSc2nc(=O)cc(N)n2-c2ccccc2)cc1 | 19 | 2 | 1 | -10 | 7
COc1ccc(CCn2c(=O)c3cccnc3n(CC(=O)Nc3ccc(C)cc3C)c2=O)cc1OC | 3 | -3 | 0 | -2 | ·
O=C(Cn1cc2c(n1)CCCC2)NCCCN1CCN(c2ccccc2F)CC1 | -35* | -8 | 0 | 1 | -83*
CC(=O)Nc1ccc(Nc2cc(C(C)C)nc3c(-c4ccccc4)c(C)nn23)cc1 | -8 | -1 | 9 | 1 | 22
CC(Oc1ccc(Cl)cc1)C(=O)NCCCn1ccnc1 (centres undefined) | 4 | -7 | 0 | 3 | 21
COc1ccccc1COC(=O)C(NC(=O)c1ccc(C)cc1)C(C)C (centres undefined) | -32* | -7 | 4 | 15 | 17
CCOc1ccc(N2CC(NC(=O)C3CCCCC3)CC2=O)cc1 (centres undefined) | · | -1 | -1 | 14 | ·
CN1/C(=C\C(=O)COC(=O)Cn2nnc(-c3ccccc3)n2)C(C)(C)c2ccccc21 | -35* | -5 | 6 | 8 | 4
CCOC(=O)C1=C(O)/C(=C/c2cc(OC)c(O)c(OC)c2)SC1=Nc1ccc(OC)cc1 | -64* | -14 | 17 | 3 | -8
CCOC(=O)N/N=C\c1sccc1C | -42* | -3 | 2 | 14 | 0
Cc1ccc(S(=O)(=O)N2CCN(S(=O)(=O)c3ccccc3)C2)cc1 | -17 | -8 | 2 | 3 | -51*
COc1ccccc1CCNC(=O)C(=O)NCC(c1ccco1)S(=O)(=O)c1ccccc1 (centres undefined) | · | 2 | 10 | -14 | ·
COc1cccc(COC(=O)C2CCN(S(=O)(=O)c3ccc(C)cc3C)CC2)c1OC | -44* | -18 | 18 | 4 | 11
O=c1oc2ccccc2cc1-c1nc(-c2ccccc2)no1 | 3 | -4 | 2 | 3 | -10
Cc1ccc(Nc2nc3ccccc3n3nnnc23)cc1 | -10 | 7 | 8 | -13 | 13
NC(=S)N/N=C/c1ccccc1 | 1 | -1 | 1 | 4 | -9
Cc1c(NC(=O)CSc2ncnc3ccccc23)c(=O)n(-c2ccccc2)n1C | 4 | 3 | 0 | 1 | -16
Cc1ccccc1OCCc1c(C)[nH]c(=S)[nH]c1=O | -18 | -2 | 3 | -2 | 0
OC1CN=C2CCCc3c2n(c2ccc(Cl)cc32)C1 (centres undefined) | 2 | -2 | 3 | -15 | -77*
CCOC(=O)[C@]12CCC=C1N(Cc1cccc3ccccc13)C(=O)[C@H](CC(=O)N1CCN(C(=O)c3ccco3)CC1)C2 | · | · | · | -2 | -22
COc1cccc(N2CC(C(=O)Nc3ccc(C(=O)OC(C)C)cc3)CC2=O)c1 (centres undefined) | -30* | -7 | 17 | 2 | 4
